Assay outcomes (PubChem BioAssay)
Only some compounds are listed: those with a hit (about 7.5% of all), similar ones and a draw of the others.
SMN2 splice enh: qHTS Assay for Enhancers of SMN2 Splice Variant Expression; HEK293 SMN2-luciferase splicing reporter, luminescence, 30-36 h; AID 1458, 2008; Potency, µM (series often up to 46.1 µM), actives largely listed as activators; 210,000 tested, 2.8% active; also: nearly all actives have a fitted effect of over 55% in size
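qHTS luciferase splicing reporter: luminescence rises when SMN2 exon 7 is included in transfected HEK293 cells. Compound exposure lasted 30-36 h at 37C, with 4.5 mM final sodium butyrate as control, followed by a ONE-Glo read.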
FLuc counter: qHTS profiling assay for firefly luciferase inhibitor/activator using purifed enzyme and Km concentrations of substrates (counterscreen for miR-21 project). Luciferin 4-monooxygenase (Photinus pyralis), P08659. purified FLuc, Km substrates, luminescence inhibition. Potency, µM (doses to about 57.5 µM), hits mostly inhibitors. 360,000 tested, 6.9% active. AID 588342, 2011; also: nearly all actives have a fitted effect of over 55% in size
Target sequence (P08659 whole entry, looked up): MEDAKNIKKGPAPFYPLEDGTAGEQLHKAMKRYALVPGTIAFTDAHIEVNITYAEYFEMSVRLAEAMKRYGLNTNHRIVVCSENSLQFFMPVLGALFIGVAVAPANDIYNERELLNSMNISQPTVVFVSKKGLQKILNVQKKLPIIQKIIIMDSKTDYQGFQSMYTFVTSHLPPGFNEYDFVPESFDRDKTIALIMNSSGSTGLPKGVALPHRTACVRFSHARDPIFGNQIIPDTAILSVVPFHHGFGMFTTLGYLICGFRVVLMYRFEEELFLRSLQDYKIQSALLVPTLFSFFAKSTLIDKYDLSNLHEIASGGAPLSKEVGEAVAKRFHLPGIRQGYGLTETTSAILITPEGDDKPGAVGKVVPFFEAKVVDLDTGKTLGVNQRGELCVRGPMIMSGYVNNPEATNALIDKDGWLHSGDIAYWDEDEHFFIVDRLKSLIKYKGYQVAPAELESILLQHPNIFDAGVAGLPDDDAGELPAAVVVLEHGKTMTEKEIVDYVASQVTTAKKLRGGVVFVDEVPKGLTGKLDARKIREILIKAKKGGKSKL
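Purified P. pyralis luciferase (10nM final) with 10uM D-luciferin and 10uM ATP (Km levels) in 50mM Tris acetate pH 7.5, 10mM Mg acetate, 0.01% Tween-20, 0.05% BSA; qHTS 6-point titration, ~60 µM downward; luminescence read.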
ELG1 genotoxic: qHTS screen for small molecules that induce genotoxicity in human embryonic kidney (HEK293T) cells expressing luciferase-tagged ELG1; HEK293T ELG1-luciferase reporter, luminescence, 16 h; 330,000 tested, 1.3% active; AID 504466, 2011; Potency, µM (doses to about 46 µM), usual class: activators; also: nearly all actives have a fitted effect of over 60% in size
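Reporter readout depends on ELG1 protein level, which increases with genetic stress. After 16 hr compound exposure at 37 °C, luciferase activity was quantified using ONE-Glo.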
KinaseGlo FLuc: Counterscreen for Luciferase (Kinase-Glo TM) Inhibition; 200,000 tested, 0.28% active; Potency, µM (doses to about 38.3 µM), hits mostly inhibitors; Kinase-Glo luciferase, ATP luminescence, 8 min; AID 1379, 2008; Luciferin 4-monooxygenase (Photuris pensylvanica), Q27757; also: nearly all actives have a fitted effect of over 60% in size
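Kinase-Glo luciferase light output from ATP and luciferin was measured with 10 uM ATP, within the enzyme's linear range. Buffer: 50 mM imidazole pH 7.2, 50 mM KCl, 7 mM MgCl2, 0.01% Tween 20, 0.05% BSA; luminescence read after 8 min at ambient temperature.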
NPC1 prom act: qHTS Assay for NPC1 Promoter Activators | Potency, µM (highest dose often 9.22 µM), hits mostly activators | Huh7 NPC1 promoter luciferase reporter, 24 h | 320,000 tested, 2.4% active | AID 485313, 2010; also: nearly all actives have a fitted effect of over 60% in size
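Compounds in DMSO were transferred onto Huh7 NPC1-luciferase reporter cells pre-incubated 2 h; after 24 h at 37 °C, Amplite reagent was dispensed and luminescence recorded 10 min later.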
Rab9 prom act: qHTS Assay for Rab9 Promoter Activators; Huh7 Rab9 promoter-luciferase reporter, luminescence, 24 h; Potency, µM (doses to about 9.22 µM), hits mostly activators; 320,000 tested, 2.8% active; AID 485297, 2010; also: nearly all actives have a fitted effect of over 60% in size
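Using Huh7 cells stably transfected with Rab9 promoter–luciferase, compounds were incubated 24 h at 37 °C, 5% CO2; luciferase luminescence was read 10 min after reagent addition.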
Numbers stand for hits; i = inactive; ? = inconclusive; nt = no result shown; ! = not confirmed by another sample; [ ] = remark or other dose. Calls follow the shape of the dose curve; as a rule, active = well fitted curve in the direction sought with a large enough effect; inconclusive = small, poorly fitted or top-dose-only effect, or another doubt; inactive = no such curve, though single readings can be large; an effect the other way counts as inactive or inconclusive.

SMILES	SMN2 splice enh	FLuc counter	ELG1 genotoxic	KinaseGlo FLuc	NPC1 prom act	Rab9 prom act
COc1cccc2c1C(=O)O/C2=C/c1ccc2c(c1)OCO2	?	0.11µM	?	?	?	?
O=S(=O)(c1cccc(-c2csc(-c3cccnc3)n2)c1)N1CCOCC1	nt	i	i	nt	i	?
CCN(C)c1ccc(/C=N\n2nnnc2N)cc1	11.2µM	12µM	9.2µM	i	i	i
O=C(Cn1nnc(-c2ccc(OCc3ccccc3F)cc2)n1)N1CCOCC1	i	2.7µM	?	i	?	?
Cc1ccccc1NC(=O)c1cnn(-c2ccccc2)c1C	nt	13µM	i	nt	?	?
COc1ccc(C(=O)Nc2ccc([N+](=O)[O-])cn2)c(OC)c1	nt	0.3µM	1.2µM	nt	1.1µM	0.45µM
Cn1c(SCC(=O)NC2CC2)nnc1-c1cccs1	nt	?	i	nt	3.98µM	3.98µM
CCCc1nn(C)c(C(=O)Nc2ccc(C)c(C)c2)c1Cl	6.3µM	11µM	?	i	?	3.2µM
COc1cc(-c2ccc(N=Nc3ccc4c(S(=O)(=O)O)cc(S(=O)(=O)O)c(N)c4c3O)c(OC)c2)ccc1N=Nc1ccc2c(S(=O)(=O)O)cc(S(=O)(=O)O)c(N)c2c1O	i	nt	nt	10µM!	nt	nt
Cc1cc(C)c(NC(=O)Cn2nnc3sc4c(c3c2=O)CCC(C(C)(C)C)C4)c(C)c1 (centres undefined)	i	i	nt	nt	nt	nt
O=C(NCC1CCCO1)c1sc(=S)n2c1[nH]c(=O)c1ccc(C(=O)N3CCCCC3)cc12 (centres undefined)	i	21.3µM	i	i	i	i
Cc1ccc(CNC(=O)CCCCCNC(=O)N2CCn3c2nc2ccccc23)cc1	nt	15µM	i	nt	i	i
Cc1ccc(CNc2ccc3c(c2)ncn3C(C)(C)C)cc1	10µM	9.5µM	?	i	1.8µM	4µM
C=CCn1c(O)c(N=NC(=O)OC(C)(C)C)c2ccccc21	i	16.9µM	i	i	i	i
COc1ccc(NC(=O)CSc2nncs2)cc1S(=O)(=O)N1CCCCC1	nt	nt	i	nt	nt	nt
CC(=O)c1cccc(NC(=S)NC(=O)c2ccccc2)c1	?	7.57µM	?	i	?	2.24µM
Cc1cccc(NC(=O)C2CCCN(S(=O)(=O)c3c(C)n[nH]c3C)C2)c1 (centres undefined)	i	i	nt	nt	nt	nt
O=C(CN1CCN(C(=O)CNC(=O)c2ccc3c(c2)OCO3)CC1)Nc1cccc(F)c1	nt	i	i	nt	i	i
Cc1ccc(NC(=O)CSc2nnc(-c3cc(C)[nH]n3)n2N)c(C)c1	nt	i	i	nt	i	i
COc1ccc(Cl)cc1NC(=O)c1sc2nc(C)nc(N3CCOCC3)c2c1C	nt	i	i	nt	i	i
O=C(Nc1ccc(Cl)cn1)c1ccc(COc2ccccc2Br)o1	13µM	?	i	i	i	?
Cc1c(N)cccc1Cl	i	nt	nt	nt	nt	nt
CCOc1ccccc1Nc1nc(-c2ccc(C)cc2)c(CC(=O)O)s1	i	?	nt	nt	nt	nt
CCCCC[C@]12Cc3ccccc3C(O1)C1=C(CC(C)(C)CC1=O)O2	nt	i[11.5 µM]	nt	nt	i[1.84 µM]	i[1.84 µM]
CCCCCCCCCCCCCCC(F)C(=O)O (centres undefined)	i	nt	nt	i	nt	nt
SMILES	SMN2 splice enh	FLuc counter	ELG1 genotoxic	KinaseGlo FLuc	NPC1 prom act	Rab9 prom act
O=C(NCc1ccccc1Cl)c1ccc(NC(=O)c2nsc3ccccc23)cc1	nt	3.79µM	nt	nt	nt	nt
O=C1NC(c2ccccc2Cl)=N/C1=C/c1ccco1	nt	0.301µM	?	nt	i	?
CN(C)c1ccc(N=Cc2nc(-c3ccccc3)oc2OC(=O)c2ccccc2)cc1	11.2µM	?	?	i	?	?
Cc1nc(NCc2ccccc2)c2nc(-c3ccccc3)n(C(C)CN(C)C)c2n1 (centres undefined)	i	nt	nt	i	nt	nt
CSc1nc(NCCOC(C)=O)c(C#N)c(-c2ccc(C(C)(C)C)cc2)n1	nt	i	nt	nt	nt	nt
O=C(Oc1ccc2c(c1)O/C(=C\c1ccncc1)C2=O)c1ccccc1	i	i	i	i	i	i
O=C(Cn1nnc(-c2ccccc2)n1)N1CCCCC1	nt	i	?	nt	i	?
Cc1cc(C)cc(NC(=O)C2CCCN(c3nnc(C)c4c(C)n(-c5ccccc5)nc34)C2)c1 (centres undefined)	nt	i	nt	nt	nt	nt
